D2 PAM-1: positive allosteric modulators of human D2 dopamine receptor; P14416; HEK293 T-REx D2, calcium flux, EC20 dopamine potentiation; potentiation, % at 10 µM; 0.34% of 340,000 active;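 active = potentiation over 3 SD above the plate norm, cut at about 30% in these data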; also: 0% is about no effect
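Tetracycline-induced HEK293 T-REx cells force-coupled to calcium signalling expressed D2; compounds were pin-added after a 10 s baseline, read kinetically 180 s, then an EC20 dopamine challenge followed with a further 180 s calcium read.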
D2 PAM-2: human D2 receptor positive allosteric modulation; 0.23% of 360,000 active; P14416; potentiation, % (test concentration not listed); DiscoveRx D2 beta-arrestin cells, luminescence, 90 min; 100% = 57 uM dopamine signal; in the data active = potentiation above about 50%; inconclusive = mostly about 30% to 49%
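PathHunter D2 cells, attached overnight at 37 deg C, received compound in DMSO plus dopamine at EC20 (50 nM final) for 90 min at 37 deg C. Beta-arrestin recruitment was read as luminescence after 1 h with detection reagent at ambient temperature.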
D2 ag-1: human D2 receptor agonism in beta-arrestin assay; P14416; DiscoveRx PathHunter D2 beta-arrestin, luminescence, 90 min; 100% = 57 uM dopamine signal; activation, % (test concentration not listed); 0.084% of 360,000 active; in the data active = activation above about 40%; inconclusive = between about 15% and that limit
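Agonist mode: compounds alone added to overnight-plated D2 PathHunter cells for 90 min at 37 C, with 57 uM final dopamine (EC100) defining full response. Beta-arrestin recruitment detected by chemiluminescent reagent, read after 1 h at ambient temperature.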
D2 antagonist: antagonizes the human D2 dopamine receptor; inhibition, % at 10 µM; HEK293 TREx D2 cells, calcium flux, dopamine EC80; 2% of 340,000 active; P14416; in the data active = inhibition above about 30%; inactive = below that, where a call was filed; also: 0% is about no effect
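Tetracycline-induced HEK293 TREx cells expressing D2 receptor forced-coupled to calcium signalling, loaded with no-wash calcium dye. Compounds added and calcium flux read 180 s, then dopamine added at EC80 and read a further 180 s.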
D2 ag-2: activates the human D2 dopamine receptor; 0.53% of 340,000 active; HEK293 T-REx D2 cells, calcium flux agonist mode; activation, % at 2 µM;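 active = activation over 3 SD above normal in the single-dose calcium agonist read, cut at about 30% in these data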; also: 0% is about no effect
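Agonism scored from kinetic calcium signal (1 read/sec, 180 s) following compound pin transfer, after a 10 s baseline. Cells: HEK293 Trex line expressing inducible D2 receptor coupled to calcium, dye-loaded after overnight culture at 30 C.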
D3 arrestin ag: activates human D3 dopamine receptor beta-arrestin recruitment. shares compounds with D2 ag-2. DiscoveRx D3 beta-arrestin cells, luminescence, 90 min. 4% of 2,300 active. Potency, µM (top dose mostly 76.9 µM), without a hit: top-dose activation, actives largely listed as activators;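 also: potency is read from the fitted curve at half-maximal effect; 100% = dopamine control response; nearly all actives have a fitted effect of over 70% in size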
Target sequence (P35462 whole entry, looked up): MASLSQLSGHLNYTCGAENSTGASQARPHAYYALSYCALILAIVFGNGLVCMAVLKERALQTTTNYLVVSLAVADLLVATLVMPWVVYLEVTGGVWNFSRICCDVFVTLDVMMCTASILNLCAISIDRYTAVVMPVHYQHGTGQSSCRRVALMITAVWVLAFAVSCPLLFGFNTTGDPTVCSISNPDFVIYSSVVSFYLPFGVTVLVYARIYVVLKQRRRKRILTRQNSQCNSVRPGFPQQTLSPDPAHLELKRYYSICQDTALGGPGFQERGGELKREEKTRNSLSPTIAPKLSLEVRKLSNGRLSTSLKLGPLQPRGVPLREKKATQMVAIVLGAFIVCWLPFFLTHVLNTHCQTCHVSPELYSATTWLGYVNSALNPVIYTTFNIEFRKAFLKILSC
D2 ag-3: counter-screen for D3 agonists: human D2 dopamine receptor agonism; DiscoveRx PathHunter D2 beta-arrestin, luminescence, 90 min; response scale: percent relative to full dopamine signal; AID 720507; shares compounds with D2 ag-2; Potency, µM (series often up to 76.9 µM), for the others: at the top dose activation, actives largely listed as activators; 5.9% of 2,300 active; also: potency is read from the fitted curve at half-maximal effect; % of control where 0% means no effect; nearly all actives have a fitted effect of over 70% in size
An asterisk follows results filed as active; ? = inconclusive; nt = no result shown. In the library only some 2.4% were active in any assay of this set; here they are far more common. Unless noted, calls follow the shape of the dose curve; as a rule, active = well fitted activation curve with a large enough effect; inconclusive = small, poorly fitted or top-dose-only effect; inactive = flat fitted curve, though single readings scatter.

SMILES	D2 PAM-1	D2 PAM-2	D2 ag-1	D2 antagonist	D2 ag-2	D3 arrestin ag	D2 ag-3
CCOC(=O)N1CCC(NC(=O)C(NS(=O)(=O)c2cccc3nsnc23)c2ccccc2)CC1 (stereo unspecified)	1	-6	4	7	-1	nt	nt
COc1ccccc1NC(=O)N1CCN(c2ccccn2)CC1	-10	4	-4	-30	37*	5%	0%
O=c1[nH]c(N/N=C/c2ccccc2Br)nnc1-c1ccccc1	-4	-5	4	25	-2	nt	nt
CCOC(=O)c1ccc(CN(Cc2ccccc2C)S(=O)(=O)c2ccc(F)c(C)c2)cc1	nt	nt	nt	nt	0	nt	nt
CC1CC(C)CN(CCCNC(=O)Cn2ncc3c(=O)oc4ccccc4c32)C1 (stereo unspecified)	-6	-11	-9	4	1	nt	nt
CCN1CC2=C(OC(N)=C(C#N)C2c2cccs2)/C(=C\c2cccs2)C1 (stereo unspecified)	-23	-22	0	27	41*	-11%	-2%
CC(C)NCC1CCc2cc(CO)c([N+](=O)[O-])cc2N1 (stereo unspecified)	-22	-32	-5	-1	42*	-8%	-2%
O=C(O)c1ccc(S(=O)(=O)c2ccc3c(c2)C(=O)N(c2ccc(O)cc2)C3=O)cc1	-26	-2	4	-3	61*	11%	8%
O=C(C1CCCN(Cc2cccnc2)C1)N1CCCCC1 (stereo unspecified)	-2	-5	4	11	0	-2%	-2%
O=C(O)COCC(=O)Nc1ccc(OCCc2ccccc2)cc1	-4	-3	-2	0	0	-4%	2%
CC(=O)c1cccc(S(=O)(=O)N2CCN(CCOc3ccccc3)CC2)c1	-22	-12	3	1	49*	?	15%
O=C(c1nc2nc(-c3cccs3)cc(C(F)(F)F)n2n1)N1CCN(Cc2ccccc2)CC1	-11	19	-1	5	65*	-7%	1%
CCOc1ccc(NC(=O)Cc2coc3ccc(C)cc23)cc1	-13	nt	nt	nt	-1	nt	nt
CCc1ccc(N=C2NC(=O)/C(=C/c3cc(OC)c(OC)c(OC)c3)S2)cc1	-7	-9	1	-8	1	nt	nt
Cc1ccccc1C(=O)N1CCC(C(=O)N(C)CCOc2ccccc2)CC1	5	-4	-7	-3	0	nt	nt
Cc1ccc2c(c1)N(C(C)C(=O)NCc1ccc3c(c1)OCO3)C(=O)CO2 (stereo unspecified)	-7	-3	5	16	0	-1%	-1%
OC(CN1CCN(c2ccccc2)CC1)Cn1c2ccccc2c2ccccc21 (stereo unspecified)	-14	-29	-15	-13	0	nt	nt
CC(C)C(=O)Nc1ccc2c(c1)nc(CCN1CCN(c3ccccc3)CC1)n2C	-21	-9	-2	18	61*	?	8%
CNC(=O)COc1ccc(NC(=O)CCn2nc(-c3ccc(C)cc3)c3ccccc3c2=O)cc1	8	nt	nt	nt	-1	nt	nt
O=C(NCCN1CCN(c2ccccc2)CC1)Nc1cccc(Cl)c1	-30	-8	?	73*	75*	?	21%
COc1ccc(-c2c(C#Cc3ccsc3)c3cc(-c4ccc5c(c4)OCO5)ccc3n2C)cc1	-1	-3	-1	4	1	0%	-1%
CCOc1ccc(Nc2oc(/C=C/c3cc(OC)c(OC)c(OC)c3)nc2C#N)cc1	5	nt	nt	nt	-1	nt	nt
C=CC[n+]1c(-c2ccc(C)cc2)csc1Nc1c(C)n(C)n(-c2ccccc2)c1=O	nt	-14	-1	nt	nt	-11%	11%
COc1cc2c(cc1OC)CN(C(=O)CCCN1C(=O)c3ccccc3C1=O)CC2	3	3	-1	-14	0	nt	nt
COc1ccccc1-c1noc(-c2ccc(NCc3cccnc3)c([N+](=O)[O-])c2)n1	-1	nt	nt	nt	-1	nt	nt
SMILES	D2 PAM-1	D2 PAM-2	D2 ag-1	D2 antagonist	D2 ag-2	D3 arrestin ag	D2 ag-3
COc1ccc([N+](=O)[O-])cc1NC(=O)C(C)OC(=O)CN1C(=O)C2CC=CCC2C1=O (stereo unspecified)	-11	-2	-1	-11	0	nt	nt
CC(=O)Nc1ccc2c(c1)nc(CN1CCCC1)n2C	-1	-21	0	10	0	nt	nt
COc1cccc(/C=N/NC(=O)c2ccoc2C)c1O	7	-6	-1	-4	0	nt	nt
CC(C)c1cccc(C(C)C)c1OC(=O)[C@H]1OC(c2ccc(Br)cc2)=C[C@@H]1c1ccc(Br)cc1	8	7	5	1	1	14%	5%
COc1cc(NC(=O)c2cc3c(=O)oc4ccc(C)cc4c3s2)cc(OC)c1OC	10	nt	nt	nt	1	nt	nt
Cc1cc(C(C)(C)C)ccc1OCCN1CCCC1	nt	-5	-5	nt	nt	-15%	-5%
Cc1ccccc1C(=O)Nc1nnc(S(=O)(=O)N2CCc3ccccc32)s1	6	nt	nt	nt	-1	nt	nt
Cc1ccc(-n2cc(C(=O)OCc3ccc(Cl)cc3)c3ccccc3c2=O)cc1	-1	nt	nt	nt	1	nt	nt
Cc1nc(-c2nc(-c3c(C(=O)NNC(=O)Nc4cccc(Cl)c4)noc3C)cs2)cs1	-18	1	4	49*	40*	-5%	9%
C=CCn1c(-c2sc3nc(C)cc(C)c3c2N)n[nH]c1=S	4	2	3	32*	-2	13%	-13%
O=C(CSc1nnc(Cc2ccccc2)n1-c1ccc(Cl)cc1)N1CCOCC1	2	-8	0	-4	40*	2%	-1%
CN(Cc1cccs1)C(=O)CCNS(=O)(=O)c1ccc(Br)cc1	6	1	7	-25	0	-5%	0%
c1ccc(N2CCN(Cc3cn4cccnc4n3)CC2)cc1	-24	-5	0	49*	53*	1%	23%
COc1ccc(C)cc1NC(=O)N1CCC(CN2CCOCC2)CC1	2	nt	nt	nt	1	nt	nt
COc1ccc(Cl)cc1C(=O)NCC(c1ccco1)N1CCCC1 (stereo unspecified)	-17	-20	-2	29	-1	nt	nt
CCOc1ccc(-n2c(=S)sc3c(=O)[nH]c(SCC(=O)NCc4ccco4)nc32)cc1	-4	-7	0	45*	0	0%	-3%
c1ccc(COc2ccc(CN3CCN(c4ccccn4)CC3)cc2)cc1	-23	18	47*	75*	77*	?	11µM*
CCCCN(C)C(=O)c1nc2ccccn2c1CN1CCN(c2ccccn2)CC1	-25	-11	1	5	53*	29%	11%
CCCCNc1nc(CC(C)=O)ns1	-18	2	-4	30*	50*	-7%	-2%
COc1ccc(OC)c(NCc2nnc(-c3ccccc3)o2)c1	0	-3	-1	-22	0	nt	nt
COc1ccc(CN2CCN(C(=O)c3ccco3)CC2)cc1	-20	65*	77*	87*	87*	?	10µM*
Cc1ccc(CNC(=O)c2cccn2-c2nnc(N3CCCCC3)s2)cc1	0	nt	nt	nt	-1	nt	nt
COc1ccc(/C(O)=C/c2nc3ccc(C(=O)NCCc4cccc(C)c4)cc3[nH]c2=O)cc1OC	4	-3	4	-12	18	-18%	?
